Laboratory results from PubChem BioAssay (NCATS).
Values joined by “and” are separate entries in the source; they are usually repeats but may differ in a detail not shown here. Identical values can stand only once. Results filed as inconclusive are left out. Where a call stands in place of a potency, no number is given. Active and inactive are the calls of the source. Calls come from the whole dose curve; as a rule, active = well fitted inhibition curve with a large enough effect; inconclusive = small, poorly fitted or top-dose-only effect; inactive = no such curve, though single readings can be large or run the other way.

Experiment: Primary qHTS for inhibitors of nuclear receptor binding SET domain protein 2 (NSD2) in an RCH-ACV wild type WT cells (2C) (AID 1645877); note: nearly all actives have a fitted effect of over 70% in size
Details: RCH-ACV (leukaemia line) NSD2 WT (2C) viability, CellTiter-Glo, 72 h; series mostly up to 44.9 µM
Potency is the fitted concentration of half-maximal effect.

SMILES	Potency	activity change, negative = cell killing
CNC(=O)c1ccc(Nc2ncc(C(F)(F)F)c(NCc3nccnc3N(C)S(C)(=O)=O)n2)cc1	2.05 µM (active) and 1.86 µM (active)	–
CC(C)(C)NCC(O)COc1cccc2c1CCCC2=O (configuration not stated)	4.59 µM (active)	–
COc1cccc(-n2nc(C(=O)O)cc2-c2ccc(C3CCCCC3)c(Cl)c2)c1	inactive	–
C#Cc1cnc2[nH]c(=O)n(C(CC)CC)c2n1	inactive	–
O=C(c1ccc(F)cc1)C1CCN(CCn2c(=O)nc3n(c2=O)CCCC3)CC1	inactive	–
CC(C)C(=O)c1cn(CC(=O)COc2ccc(Oc3ccccc3)cc2)c2ccc(C(=O)O)cc12	inactive	–
C(#Cc1cccc(CN2CCOCC2)c1)CCN1CCCCC1	inactive	–
Cc1c(-c2ccnn2C)cc(C(=O)NCc2ccc(S(C)(=O)=O)cn2)c(=O)n1-c1cccc(C(F)(F)F)c1	inactive	–
CC(C)(C)NCc1cc(Nc2ccnc3cc(Cl)ccc23)c2c(c1O)CCCC2	–	-13.7% [at 0.588 µM] (inactive)
O=C(O)C[C@@H](NC(=O)c1cc(-c2ccc(-c3ccncc3)cc2)cs1)c1ccccc1	inactive	–
CC[C@H]1OC(=O)C[C@@H](O)[C@H](C)[C@@H](O[C@@H]2O[C@H](C)[C@@H](O)[C@H](N(C)C)[C@H]2O)[C@@H](CCN2C[C@H](C)C[C@H](C)C2)C[C@@H](C)C(=O)/C=C/C(C)=C/[C@@H]1CO[C@@H]1O[C@H](C)[C@@H](O)[C@@H](OC)[C@H]1OC	inactive	–
COc1ccccc1[C@@H]1C2=C(CC(C)(C)CC2=O)Nc2n[nH]c(C(F)(F)F)c21	inactive	–
